For 40 compounds, Potency results are on record in PubChem BioAssay (NCATS).

Results filed as inconclusive are left out. Where a call stands in place of a potency, no number is given. Calls of active or inactive are those of the source. Calls come from the whole dose curve; as a rule, active = well fitted inhibition curve with a large enough effect; inconclusive = small, poorly fitted or top-dose-only effect; inactive = no such curve, though single readings can be large or run the other way.
Potency is the fitted concentration of half-maximal effect.

This assay deals with Retinaldehyde dehydrogenase 3 (Homo sapiens) (UniProt P47895). The assay is described as follows: qHTS for Inhibitors of the Aldehyde Dehydrogenase Family (ALDH1A3) Primary screen (AID 2061315). Particulars: ALDH inhibition qHTS; series mostly up to 56 µM. For orientation: qHTS replaces the single test concentration by a dilution series.
In the case of `COc1ccc2c(=O)n3nc(Nc4ccc5c(c4)CCC5)sc3nc2c1`, the Potency result was “inactive”.

In the case of `O=C(Nc1ncnc2c1C(c1ccccc1)c1c(ccc3ccccc13)O2)c1ccccc1` (stereo not given), the Potency entry is “inactive”.

As for `Cc1ccsc1CN(C)c1ncnc2ccc(-c3ccc(CO)o3)cc12`, the Potency entry is “inactive”.

As to `Cn1ccc2cc(-c3csc(N4CCC(C(N)=O)CC4)n3)ccc21`, the Potency entry is “inactive”.

Take `Cc1ccccc1NC(=O)CN1C(=O)N/C(=C\c2cn(-c3cccc(C(=O)O)c3)cn2)C1=O`: the Potency entry was “inactive”.

As to `O=C1CCc2cc(S(=O)(=O)Nc3ccccn3)ccc2N1`, the Potency result was “inactive”.

Turning to `O=C1CCCC2=C1C1(CCOCC1)N=C(Nc1nc3ccccc3o1)N2`, the Potency entry was “inactive”.

As for `CS(=O)(=O)c1ccc(C(=O)OCC(=O)N2CCN(C3CCCCC3)CC2)cc1[N+](=O)[O-]`, the Potency result is “inactive”.

For `c1nc(NCCc2cnc[nH]2)c2ccc(-c3ccc4c(c3)OCO4)cc2n1`, the Potency entry was “inactive”.

`CC(C)c1cccc(-n2cnc3cc(C(=O)N4CCCCC4)ccc32)c1`: the Potency entry is “inactive”.

As to `O=C(Cn1nc(-c2ccncc2)ccc1=O)NCCc1ccccc1`, the Potency entry was “inactive”.

With `O=C1c2ccccc2C(=O)N1c1ccc2ccccc2n1`, the Potency entry is “inactive”.

With `CC(=O)Nc1sc2c(c1-c1nc3ccccc3s1)CCN(C(C)=O)C2`, the Potency result is “inactive”.

For the compound `CSC(Cc1ccc(Cl)cc1)C(=O)Nc1ccc(Cl)cc1C(=O)O` (stereo not given), the Potency entry is “inactive”.

With `O=C(O)c1ccc(S(=O)(=O)N[C@@H](Cc2ccc(O)cc2)C(=O)O)cc1`, the Potency result is “inactive”.

Consider `Cc1ccc(NS(=O)(=O)c2cc3c(cc2-c2ccccc2)NC(=O)CO3)cc1C`, for which the Potency result was “inactive”.

Take `CNc1cccc(S(=O)(=O)N2CCCN(S(=O)(=O)c3ccc4c(c3)OCCO4)CC2)c1`: the Potency entry was “inactive”.

Regarding `O=S(=O)(Nc1nccs1)c1ccc(NCc2cccc(Br)c2O)cc1`, the Potency result is “inactive”.

On to `CCOc1cc2c(cc1OCC)CN(C(=O)c1cc3sccc3n1Cc1ccccc1)CC2`, for which the Potency result was “inactive”.

On to `COc1cc(-c2ccc3ncnc(NCc4cccs4)c3c2)cc(OC)c1OC`, for which the Potency result was “inactive”.

As for `Cc1cc(NS(=O)(=O)c2cc3c(cc2N[C@@H](C)CO)NC(=O)CC3)ccc1F`, the Potency entry is “inactive”.

In the case of `CCn1cnc2c(Nc3ccc(Cc4cccnc4)cc3)nc(C#N)nc21`, the Potency result was “inactive”.

Regarding `c1ccc(-n2ccc(-c3nnc4n3CCCCC4)c2)cc1`, the Potency entry is “inactive”.

For the compound `Cc1ccc(NS(=O)(=O)c2ccc3c(c2)CCO3)cc1C`, the Potency entry is “inactive”.

`Cc1ccnc(NC(=S)N2CCN(c3ccc(F)cc3)CC2)c1`: the Potency result was “inactive”.

With `O=c1c2ccccc2nc2sc(Nc3ccc(Oc4ccccc4)cc3)nn12`, the Potency entry was “inactive”.

For the compound `CC(=O)Nc1sc2c(c1-c1ccc(OC(F)(F)F)cc1)CCNC2`, the Potency entry was “inactive”.

Regarding `COc1ccc(C2c3c(N)nc(Cc4ccccc4)nc3Oc3ccc4ccccc4c32)cc1OC` (stereo not given), the Potency result was “inactive”.

As for `OCc1ccc(-c2ccc3ncnc(NCc4cccs4)c3c2)o1`, the Potency result is “inactive”.

Regarding `Cc1cc(C=CC#N)cc(C)c1Nc1nc(Nc2ccc3scnc3c2)c2[nH]cnc2n1`, the Potency entry is “inactive”.

Regarding `COc1ccccc1O[C@@H]1O[C@H](CO)[C@H](O)[C@H](O)[C@H]1O`, the Potency result was “inactive”.

`Cc1ccc(C#Cc2cc(-c3nn(-c4nc(C(=O)O)cs4)c(CC4CC4)c3Cc3ccc(S(N)(=O)=O)c(F)c3)ccc2F)o1`: the Potency entry is “inactive”.

On to `Cn1ncc2ccc(-c3ccc4ncnc(NCc5cccs5)c4c3)cc21`, for which the Potency entry was “inactive”.

Turning to `COc1ccnc(CS(=O)c2nc3cc(OC(F)F)ccc3[nH]2)c1OC` (stereo not given), the Potency was 31.6 µM (active).

`CN1CCN(c2cccc(Nc3nn4c(=O)c5ccc(C(F)(F)F)cc5nc4s3)c2)CC1`: the Potency result is “inactive”.

With `Cc1cc(/C=C/C#N)cc(C)c1Nc1nc(Nc2ccc3n[nH]nc3c2)c2[nH]cnc2n1`, the Potency entry is “inactive”.

Take `COc1cccc(CNc2ccc(S(=O)(=O)Nc3cccc4ccccc34)cc2)c1O`: the Potency result was “inactive”.

Consider `CC(=O)Nc1sc2c(c1-c1cc3ccccc3s1)CCNC2`, for which the Potency result is “inactive”.

`NC(=O)c1cccc(-c2cc(O)cc(OC(=O)NC3CCCCC3)c2)c1`: the Potency entry is “inactive”.

Take `N#Cc1c(-c2cccs2)no[n+]1[O-]`: the Potency entry is “inactive”.
